# From paper PMC7862700, “An all-to-all approach to the identification of sequence-specific readers for epigenetic DNA modifications on cytosine”
# Experiments:
# Assay in all cases: DAPPL (digital affinity profiling via proximity ligation, sequencing); 10 mM Tris-HCl pH 7.5, 50 mM NaCl, 1 mM DTT, 4% glycerol, room temperature, 30 min; GST-TFs on glutathione beads, 16-mer random dsDNA library, 0.1% formaldehyde crosslink after washing; high values mean tight binding
# Details in all cases: protein: recombinant; tags: N-terminal GST; dsDNA, one strand shown
# [1] = target: T1, ELK1 (Homo sapiens, UniProt P19419 1-428)
# T1 sequence: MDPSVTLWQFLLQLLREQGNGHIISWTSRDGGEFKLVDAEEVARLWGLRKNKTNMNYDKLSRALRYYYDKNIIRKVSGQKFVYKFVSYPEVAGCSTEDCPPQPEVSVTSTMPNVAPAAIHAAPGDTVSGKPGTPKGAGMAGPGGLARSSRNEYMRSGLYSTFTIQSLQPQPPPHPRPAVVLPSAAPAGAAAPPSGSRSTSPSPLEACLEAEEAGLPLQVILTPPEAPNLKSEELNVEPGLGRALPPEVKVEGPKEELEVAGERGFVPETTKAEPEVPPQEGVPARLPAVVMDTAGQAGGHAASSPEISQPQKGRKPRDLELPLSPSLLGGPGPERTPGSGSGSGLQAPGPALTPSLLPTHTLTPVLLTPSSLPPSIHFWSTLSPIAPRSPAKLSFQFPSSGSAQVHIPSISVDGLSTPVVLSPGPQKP
# Summary of the method: (§1)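 After expression in yeast as GST fusions, human transcription factors were bound to glutathione beads, DNA-barcoded and mixed with a tag-only sample. The pools were incubated with 200 nmole of a 16-mer random double-stranded DNA library in Tris/NaCl/DTT/glycerol buffer (30 min, room temperature), washed and crosslinked with 0.1% formaldehyde. Proximity ligation with BsaI/T4 ligase ran for 1 h at 37 °C, before PCR amplification and sequencing on an Illumina NextSeq500. Binding signal is a hexamer's read frequency for a factor divided by its frequency for the tag-only sample.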
# [2] = target: T2, ERG (Homo sapiens, UniProt P11308 1-479)
# T2 sequence: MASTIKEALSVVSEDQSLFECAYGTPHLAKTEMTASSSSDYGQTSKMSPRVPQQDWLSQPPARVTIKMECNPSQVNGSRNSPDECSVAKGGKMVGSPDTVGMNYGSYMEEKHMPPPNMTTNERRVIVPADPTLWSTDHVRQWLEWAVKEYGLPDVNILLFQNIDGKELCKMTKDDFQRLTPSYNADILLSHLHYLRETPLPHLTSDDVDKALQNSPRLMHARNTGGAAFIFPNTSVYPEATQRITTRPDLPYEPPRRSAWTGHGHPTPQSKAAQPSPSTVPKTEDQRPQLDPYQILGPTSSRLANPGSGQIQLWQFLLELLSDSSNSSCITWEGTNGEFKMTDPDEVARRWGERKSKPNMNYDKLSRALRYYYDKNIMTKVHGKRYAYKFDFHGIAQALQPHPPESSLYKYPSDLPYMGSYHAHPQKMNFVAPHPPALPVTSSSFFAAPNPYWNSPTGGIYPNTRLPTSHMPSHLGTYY
# Summary of the method: as §1
# [3] = target: ELF1 (Homo sapiens, UniProt P32519 1-619)
# ELF1, sequence (P32519 whole entry): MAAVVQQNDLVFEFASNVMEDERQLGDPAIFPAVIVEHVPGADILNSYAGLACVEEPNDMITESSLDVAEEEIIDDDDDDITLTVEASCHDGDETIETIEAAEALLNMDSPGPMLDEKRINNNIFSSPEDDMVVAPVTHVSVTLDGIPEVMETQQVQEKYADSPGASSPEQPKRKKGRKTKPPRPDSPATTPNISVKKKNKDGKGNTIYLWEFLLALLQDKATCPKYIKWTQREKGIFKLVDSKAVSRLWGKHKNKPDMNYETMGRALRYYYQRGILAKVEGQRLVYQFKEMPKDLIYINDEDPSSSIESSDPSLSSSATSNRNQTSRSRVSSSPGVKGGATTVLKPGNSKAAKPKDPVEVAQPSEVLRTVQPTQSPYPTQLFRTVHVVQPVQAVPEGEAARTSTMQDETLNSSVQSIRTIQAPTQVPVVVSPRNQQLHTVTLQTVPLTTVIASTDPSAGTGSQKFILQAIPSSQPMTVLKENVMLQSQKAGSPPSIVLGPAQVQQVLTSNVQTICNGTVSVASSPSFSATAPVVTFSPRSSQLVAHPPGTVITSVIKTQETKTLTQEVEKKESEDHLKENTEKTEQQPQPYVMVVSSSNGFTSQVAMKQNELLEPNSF
# Summary of the method: as §1
# [4] = target: T3, EHF (Homo sapiens, UniProt Q9NZC4 1-300)
# T3 sequence: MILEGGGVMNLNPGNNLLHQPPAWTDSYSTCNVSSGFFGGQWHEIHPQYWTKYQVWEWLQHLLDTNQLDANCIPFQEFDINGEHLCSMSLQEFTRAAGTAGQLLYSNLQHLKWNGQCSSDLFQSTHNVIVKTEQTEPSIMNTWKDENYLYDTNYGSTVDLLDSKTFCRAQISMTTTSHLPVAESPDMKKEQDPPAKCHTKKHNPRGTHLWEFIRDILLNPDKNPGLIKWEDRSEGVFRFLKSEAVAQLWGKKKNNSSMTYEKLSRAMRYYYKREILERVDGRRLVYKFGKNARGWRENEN
# Summary of the method: as §1
# [5] = target: SPIB (Homo sapiens, UniProt Q01892 1-262)
# SPIB, sequence (Q01892 whole entry): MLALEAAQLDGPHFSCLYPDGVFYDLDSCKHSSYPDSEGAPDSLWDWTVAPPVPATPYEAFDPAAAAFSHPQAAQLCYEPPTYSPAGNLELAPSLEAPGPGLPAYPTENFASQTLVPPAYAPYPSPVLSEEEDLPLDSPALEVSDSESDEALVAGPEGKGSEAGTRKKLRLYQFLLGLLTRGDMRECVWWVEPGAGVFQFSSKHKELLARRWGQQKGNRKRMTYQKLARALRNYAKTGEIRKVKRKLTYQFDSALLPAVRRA
# Summary of the method: as §1
# [6] = target: T4, ELK3 (Homo sapiens, UniProt P41970 1-407)
# T4 sequence: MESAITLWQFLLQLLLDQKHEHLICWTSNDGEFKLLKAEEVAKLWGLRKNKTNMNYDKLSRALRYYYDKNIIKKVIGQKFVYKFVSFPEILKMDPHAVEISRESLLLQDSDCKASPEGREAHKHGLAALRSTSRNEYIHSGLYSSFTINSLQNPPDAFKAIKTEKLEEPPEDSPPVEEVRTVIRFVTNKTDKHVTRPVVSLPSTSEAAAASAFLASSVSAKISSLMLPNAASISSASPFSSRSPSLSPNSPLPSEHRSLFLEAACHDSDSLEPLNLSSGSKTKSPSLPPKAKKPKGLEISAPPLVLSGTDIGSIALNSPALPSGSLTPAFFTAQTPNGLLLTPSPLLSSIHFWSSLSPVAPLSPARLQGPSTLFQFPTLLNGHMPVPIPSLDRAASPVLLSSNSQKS
# Summary of the method: as §1
# [7] = target: ETV5 (Homo sapiens, UniProt P41161 1-510)
# ETV5, sequence (P41161 whole entry): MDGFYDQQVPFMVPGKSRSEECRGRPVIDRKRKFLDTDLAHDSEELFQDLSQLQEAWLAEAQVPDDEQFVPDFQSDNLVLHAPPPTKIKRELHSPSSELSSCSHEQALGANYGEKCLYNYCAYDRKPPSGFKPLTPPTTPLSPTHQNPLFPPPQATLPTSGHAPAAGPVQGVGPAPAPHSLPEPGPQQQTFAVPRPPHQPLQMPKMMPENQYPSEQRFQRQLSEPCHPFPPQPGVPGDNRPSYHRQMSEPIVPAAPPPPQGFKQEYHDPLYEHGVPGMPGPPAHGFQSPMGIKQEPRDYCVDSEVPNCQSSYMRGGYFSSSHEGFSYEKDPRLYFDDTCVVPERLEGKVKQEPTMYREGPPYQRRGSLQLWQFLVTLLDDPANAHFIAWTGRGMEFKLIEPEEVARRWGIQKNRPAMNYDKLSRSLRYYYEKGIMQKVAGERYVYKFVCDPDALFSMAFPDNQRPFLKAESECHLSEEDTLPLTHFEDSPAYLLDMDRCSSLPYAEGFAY
# Summary of the method: as §1
# [8] = target: T5, SPIC (Homo sapiens, UniProt Q8N5J4 1-248)
# T5 sequence: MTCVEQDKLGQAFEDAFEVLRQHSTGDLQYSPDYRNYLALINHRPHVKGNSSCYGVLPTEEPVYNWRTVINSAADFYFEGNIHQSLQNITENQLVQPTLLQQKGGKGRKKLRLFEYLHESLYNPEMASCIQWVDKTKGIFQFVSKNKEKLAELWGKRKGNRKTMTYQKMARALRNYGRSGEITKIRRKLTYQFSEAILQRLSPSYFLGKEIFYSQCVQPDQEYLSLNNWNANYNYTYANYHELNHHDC
# Summary of the method: as §1
# [9] = target: ELF4 (Homo sapiens, UniProt Q99607 1-663)
# ELF4, sequence (Q99607 whole entry): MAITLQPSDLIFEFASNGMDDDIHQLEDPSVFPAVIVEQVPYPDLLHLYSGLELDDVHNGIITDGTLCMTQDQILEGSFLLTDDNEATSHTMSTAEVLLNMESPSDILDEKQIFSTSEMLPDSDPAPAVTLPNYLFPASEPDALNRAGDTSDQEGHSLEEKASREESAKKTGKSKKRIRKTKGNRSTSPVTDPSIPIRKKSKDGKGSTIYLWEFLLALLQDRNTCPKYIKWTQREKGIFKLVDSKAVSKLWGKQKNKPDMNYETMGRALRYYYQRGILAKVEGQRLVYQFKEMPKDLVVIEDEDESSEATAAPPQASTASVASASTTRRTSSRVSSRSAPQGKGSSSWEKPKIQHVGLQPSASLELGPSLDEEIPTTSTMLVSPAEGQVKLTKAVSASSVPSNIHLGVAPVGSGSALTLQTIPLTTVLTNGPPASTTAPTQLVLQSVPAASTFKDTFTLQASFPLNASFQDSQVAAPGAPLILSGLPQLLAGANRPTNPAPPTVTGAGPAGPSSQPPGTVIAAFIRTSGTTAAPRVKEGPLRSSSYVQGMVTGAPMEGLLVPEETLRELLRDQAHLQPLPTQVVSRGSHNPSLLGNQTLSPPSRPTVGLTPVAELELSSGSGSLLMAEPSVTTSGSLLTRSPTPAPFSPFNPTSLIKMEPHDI
# Summary of the method: as §1
# [10] = target: T6, ELK4 (Homo sapiens, UniProt P28324-2 1-405)
# T6 sequence: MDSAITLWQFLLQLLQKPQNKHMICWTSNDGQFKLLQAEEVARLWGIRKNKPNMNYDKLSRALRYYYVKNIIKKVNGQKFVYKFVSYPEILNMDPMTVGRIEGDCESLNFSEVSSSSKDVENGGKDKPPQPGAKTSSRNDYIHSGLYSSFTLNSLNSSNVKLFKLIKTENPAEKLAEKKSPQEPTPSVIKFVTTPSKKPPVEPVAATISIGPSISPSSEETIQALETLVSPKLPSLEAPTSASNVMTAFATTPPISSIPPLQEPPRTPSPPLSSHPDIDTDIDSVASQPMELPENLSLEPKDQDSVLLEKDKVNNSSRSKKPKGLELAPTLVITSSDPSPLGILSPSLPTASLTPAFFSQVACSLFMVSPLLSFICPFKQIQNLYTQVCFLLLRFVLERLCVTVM
# Summary of the method: as §1
# [11] = target: ETV1 (Homo sapiens, UniProt P50549 1-477)
# ETV1, sequence (P50549 whole entry): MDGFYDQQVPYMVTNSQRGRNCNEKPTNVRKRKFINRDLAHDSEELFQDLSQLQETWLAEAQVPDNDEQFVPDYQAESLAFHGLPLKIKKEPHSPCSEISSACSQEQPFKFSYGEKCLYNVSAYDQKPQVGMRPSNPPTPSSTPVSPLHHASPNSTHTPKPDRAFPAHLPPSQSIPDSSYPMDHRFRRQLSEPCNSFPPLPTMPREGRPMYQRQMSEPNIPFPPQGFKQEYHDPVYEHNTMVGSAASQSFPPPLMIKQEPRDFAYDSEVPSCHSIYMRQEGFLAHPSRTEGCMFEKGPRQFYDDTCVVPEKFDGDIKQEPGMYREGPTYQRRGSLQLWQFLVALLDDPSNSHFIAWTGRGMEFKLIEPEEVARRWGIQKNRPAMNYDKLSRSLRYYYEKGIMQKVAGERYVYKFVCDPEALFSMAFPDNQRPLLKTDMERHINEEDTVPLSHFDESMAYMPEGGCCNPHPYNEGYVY
# Summary of the method: as §1
# [12] = target: T7, ERF (Homo sapiens, UniProt P50548 1-548)
# T7 sequence: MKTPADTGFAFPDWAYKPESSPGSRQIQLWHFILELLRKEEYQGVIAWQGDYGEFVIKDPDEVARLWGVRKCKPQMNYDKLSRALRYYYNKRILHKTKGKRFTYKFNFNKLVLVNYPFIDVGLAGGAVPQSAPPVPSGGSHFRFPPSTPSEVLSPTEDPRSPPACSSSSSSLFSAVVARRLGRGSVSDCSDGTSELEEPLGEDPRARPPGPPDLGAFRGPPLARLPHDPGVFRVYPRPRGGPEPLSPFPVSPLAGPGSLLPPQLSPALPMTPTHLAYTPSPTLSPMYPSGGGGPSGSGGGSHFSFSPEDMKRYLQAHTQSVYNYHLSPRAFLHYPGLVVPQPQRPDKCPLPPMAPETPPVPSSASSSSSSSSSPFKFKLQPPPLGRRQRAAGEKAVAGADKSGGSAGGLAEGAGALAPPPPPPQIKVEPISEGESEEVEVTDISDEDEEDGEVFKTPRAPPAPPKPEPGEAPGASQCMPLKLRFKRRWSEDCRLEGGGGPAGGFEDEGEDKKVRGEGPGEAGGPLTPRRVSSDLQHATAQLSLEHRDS
# Summary of the method: as §1
# [13] = target: T8, ETV3L (Homo sapiens, UniProt Q6ZN32 1-361)
# T8 sequence: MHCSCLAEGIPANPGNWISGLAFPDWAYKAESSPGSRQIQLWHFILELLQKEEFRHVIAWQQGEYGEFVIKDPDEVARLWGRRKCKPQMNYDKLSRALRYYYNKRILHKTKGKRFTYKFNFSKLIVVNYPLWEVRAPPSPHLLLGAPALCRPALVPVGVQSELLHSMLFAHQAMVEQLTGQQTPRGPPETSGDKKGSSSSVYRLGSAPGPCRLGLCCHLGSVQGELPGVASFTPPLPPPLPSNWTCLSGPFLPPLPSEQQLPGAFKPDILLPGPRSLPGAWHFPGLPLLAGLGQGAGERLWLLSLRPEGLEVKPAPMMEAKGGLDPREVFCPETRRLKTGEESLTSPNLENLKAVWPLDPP
# Summary of the method: as §1
# [14] = target: T9, ETS2 (Homo sapiens, UniProt P15036 1-469)
# T9 sequence: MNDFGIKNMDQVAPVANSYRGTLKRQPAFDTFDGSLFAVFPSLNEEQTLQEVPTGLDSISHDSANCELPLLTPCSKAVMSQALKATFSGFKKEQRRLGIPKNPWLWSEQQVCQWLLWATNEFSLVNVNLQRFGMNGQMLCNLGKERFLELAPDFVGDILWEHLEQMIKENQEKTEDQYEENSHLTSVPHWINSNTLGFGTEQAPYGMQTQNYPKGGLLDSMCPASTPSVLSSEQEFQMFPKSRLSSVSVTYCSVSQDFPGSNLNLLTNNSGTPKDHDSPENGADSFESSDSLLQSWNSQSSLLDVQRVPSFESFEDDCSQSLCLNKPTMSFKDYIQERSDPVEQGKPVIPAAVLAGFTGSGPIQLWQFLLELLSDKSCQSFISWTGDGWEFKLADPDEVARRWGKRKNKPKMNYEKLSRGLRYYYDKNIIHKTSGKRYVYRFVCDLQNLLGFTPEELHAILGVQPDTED
# Summary of the method: as §1
# [15] = target: T10, SPDEF (Homo sapiens, UniProt O95238 1-335)
# T10 sequence: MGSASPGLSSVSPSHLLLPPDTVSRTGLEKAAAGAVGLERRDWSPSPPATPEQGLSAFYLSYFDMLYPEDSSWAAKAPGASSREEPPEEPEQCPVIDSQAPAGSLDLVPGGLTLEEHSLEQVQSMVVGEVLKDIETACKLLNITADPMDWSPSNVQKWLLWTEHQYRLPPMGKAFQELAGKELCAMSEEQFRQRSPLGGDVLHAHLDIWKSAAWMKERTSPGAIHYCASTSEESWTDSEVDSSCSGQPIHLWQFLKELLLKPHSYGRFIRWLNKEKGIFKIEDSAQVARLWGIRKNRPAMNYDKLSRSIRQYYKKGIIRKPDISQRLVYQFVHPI
# Summary of the method: as §1
# [16] = target: T11, ETV7 (Homo sapiens, UniProt Q9Y603 1-341)
# T11 sequence: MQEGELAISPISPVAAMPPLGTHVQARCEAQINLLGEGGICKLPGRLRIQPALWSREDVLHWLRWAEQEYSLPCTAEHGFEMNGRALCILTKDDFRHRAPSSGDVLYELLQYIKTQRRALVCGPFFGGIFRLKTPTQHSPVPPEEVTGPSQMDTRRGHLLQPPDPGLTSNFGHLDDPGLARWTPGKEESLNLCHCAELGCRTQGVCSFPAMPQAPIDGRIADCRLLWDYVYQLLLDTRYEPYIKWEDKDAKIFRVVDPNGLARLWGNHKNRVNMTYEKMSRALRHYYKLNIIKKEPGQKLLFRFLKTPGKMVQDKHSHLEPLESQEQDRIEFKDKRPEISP
# Summary of the method: as §1
# [17] = target: T12, ETV3 (Homo sapiens, UniProt P41162-2 1-143)
# T12 sequence: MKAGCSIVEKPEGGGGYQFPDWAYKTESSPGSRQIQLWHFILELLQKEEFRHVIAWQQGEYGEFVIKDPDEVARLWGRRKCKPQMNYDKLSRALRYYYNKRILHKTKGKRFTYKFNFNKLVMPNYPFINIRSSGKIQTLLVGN
# Summary of the method: as §1
# [18] = target: ETV6 (Homo sapiens, UniProt P41212 1-452)
# ETV6, sequence (P41212 whole entry): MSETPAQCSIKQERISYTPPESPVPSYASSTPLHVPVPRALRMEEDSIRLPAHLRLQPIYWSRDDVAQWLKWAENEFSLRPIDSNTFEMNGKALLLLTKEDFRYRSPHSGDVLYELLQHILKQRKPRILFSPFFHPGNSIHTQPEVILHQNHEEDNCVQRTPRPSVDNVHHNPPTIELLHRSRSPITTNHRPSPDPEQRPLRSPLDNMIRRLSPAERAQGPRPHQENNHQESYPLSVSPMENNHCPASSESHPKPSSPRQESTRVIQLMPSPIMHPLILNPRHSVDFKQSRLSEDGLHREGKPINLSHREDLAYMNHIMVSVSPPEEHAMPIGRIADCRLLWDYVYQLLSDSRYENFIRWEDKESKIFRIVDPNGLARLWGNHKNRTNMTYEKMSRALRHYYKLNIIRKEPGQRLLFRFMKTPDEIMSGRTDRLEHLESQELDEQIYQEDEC
# Summary of the method: as §1
sequence,measurement,setting,value
TGTTGT,binding signal,[1],"1.15 fold enrichment (6-mer frequency, TF over GST control)"
same,binding signal,[2],"1.08 fold enrichment (6-mer frequency, TF over GST control)"
same,binding signal,[3],"1.13 fold enrichment (6-mer frequency, TF over GST control)"
same,binding signal,[4],"1.09 fold enrichment (6-mer frequency, TF over GST control)"
same,binding signal,[5],"1.12 fold enrichment (6-mer frequency, TF over GST control)"
same,binding signal,[6],"1.05 fold enrichment (6-mer frequency, TF over GST control)"
same,binding signal,[7],"1.08 fold enrichment (6-mer frequency, TF over GST control)"
same,binding signal,[8],"1.23 fold enrichment (6-mer frequency, TF over GST control)"
same,binding signal,[9],"1.11 fold enrichment (6-mer frequency, TF over GST control)"
same,binding signal,[10],"1.24 fold enrichment (6-mer frequency, TF over GST control)"
same,binding signal,[11],"1.2 fold enrichment (6-mer frequency, TF over GST control)"
same,binding signal,[12],"1.02 fold enrichment (6-mer frequency, TF over GST control)"
same,binding signal,[13],"1.15 fold enrichment (6-mer frequency, TF over GST control)"
same,binding signal,[14],"1.05 fold enrichment (6-mer frequency, TF over GST control)"
same,binding signal,[15],"1.21 fold enrichment (6-mer frequency, TF over GST control)"
same,binding signal,[16],"1.14 fold enrichment (6-mer frequency, TF over GST control)"
same,binding signal,[17],"1.14 fold enrichment (6-mer frequency, TF over GST control)"
same,binding signal,[18],"1.11 fold enrichment (6-mer frequency, TF over GST control)"
